INS promoter inh = TRM-6 insulin promoter activity inhibition; TRM-6 cells (human fetal islet line), insulin promoter-eGFP reporter, imaging; reporter expression induced with tamoxifen; inhibition, % at 2 µM; 0.9% of 130,000 active; AID 1273;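 active = inhibition above the mean plus 3 SD, with well images judged a real hit on visual review, cut at about 60% in these data, passing the limit was not always enough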
Efa HMGR inh = E. faecalis class II HMG-CoA reductase inhibition | 0.41% of 190,000 active | inhibition, % at 10 µM | purified E. faecalis HMGR, NADPH absorbance 340 nm kinetic;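 active = inhibition above a set limit, the median over all tested compounds plus 3 SD, cut at about 9.5% in these data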;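 note: enzyme runs in reverse so mevalonate oxidation gives rising NADPH absorbance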
Autophagy mod = alters autophagy in cells; MEF GFP-LC3 puncta imaging; test concentration mostly 10 µM; calls only at 10 µM (by protocol); 0.98% of 190,000 active; AID 463193;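 active = percentage of spot-positive cells more than 3 SD above its plate mean, without a fluorescence outlier flag or 80% toxicity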
Insulin prom up = MIN6 insulin promoter up-regulation; MIN6 insulin promoter-GFP reporter, high-content imaging; hits give high values; z-score at 5 µM; 0.3% of 190,000 active;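 active = z-score above 3 at 5 µM with at least 500 cells counted in the well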
Hits are given with their value; – = inactive; · = no result shown; + = active, no number. A selection: hits, their analogues and other compounds. The true share with any hit is near 1.9%.

SMILES | INS promoter inh | Efa HMGR inh | Autophagy mod | Insulin prom up
CCc1ccc(N2C(=O)/C(=C/c3cccs3)N(CC(=O)OC)C2=S)cc1 | – | – | + | ·
C=C(C)Cn1c(-c2ccncc2)n[nH]c1=S | – | 19 | – | –
Cc1[nH]nc2c1C(c1ccsc1)C1=C(CC(C)(C)CC1=O)N2 (configuration not stated) | · | 15 | – | –
Cc1ccc(C(=O)CSc2ncn[nH]2)cc1 | – | – | – | –
COc1ccc(C(=O)/C=C/Nc2cc(C)ccn2)cc1 | · | · | · | –
CS(=O)(=O)N(CC(=O)Nc1ccc2c(c1)OCO2)c1ccc2c(c1)OCO2 | · | – | – | ·
O=C(c1cc2cc([N+](=O)[O-])ccc2oc1=O)N1CCN(c2ncccn2)CC1 | – | – | + | –
Nc1nc(-c2cccnc2)nn1C(=O)c1ccc(F)cc1 | · | – | – | –
CCOC(=O)c1c(N2CCCCC2)c2ccccc2[nH]c1=O | 65.6 | – | – | –
S=c1nc[nH]c2c1ncn2C1CCCC1 | · | · | · | –
CCCCN1C(=O)Cc2c1nc(N)c1c(N)nc(N(CCC)CCC)c(C#N)c21 | · | – | + | –
CNS(=O)(=O)c1cccc(C(=O)NCC(c2cccs2)N(C)C)c1 (configuration not stated) | 73 | – | – | –
CC(/C=N/NC(=O)Cc1cccn1C)=C\c1ccccc1 | 75.0 | – | – | –
CCOC(=O)C1=C(C)NC2=C(C(=O)CC(C)(C)C2)C1c1coc2ccccc2c1=O (configuration not stated) | – | – | – | –
COc1cccc(CC(=O)Nc2nc(-c3cc(OC)ccc3OC)cs2)c1 | · | 12 | – | –
Cc1cc(-c2ccccc2)c2c3c(cn2n1)c(=O)n(C)c(=O)n3C | – | – | – | –
Cn1c(SCC(=O)O)nnc1C1CCCCC1 | 83 | – | – | –
CC(C)CN1C(=O)/C(=C/c2c(N3CCc4ccccc4C3)nc3ccccn3c2=O)SC1=S | · | · | · | 16.9
Cc1nc2ccccn2c1C(=O)/C=C/c1cccc([N+](=O)[O-])c1 | · | – | + | –
Fc1ccccc1C1CC(c2ccco2)=Nc2ccccc2S1 (configuration not stated) | · | · | · | –
COC1(OC)N=C(N)C2(C#N)C(c3ccc(C)cc3)C12C#N (configuration not stated) | · | – | – | –
CC(C)NC(=O)C1(c2ccccc2)CCOCC1 | – | – | – | –
CCOC(=O)c1c(-c2ccccc2)csc1NC(=O)/C(C#N)=C/c1ccc(OC)c(OC)c1 | – | – | + | –
O=c1[nH]c(SCCOc2cccc3ccccc23)nc2ccccc12 | – | – | + | –
Cc1c(Cl)cccc1NC(=S)N1CCc2ccccc2C1 | · | – | – | –
SMILES | INS promoter inh | Efa HMGR inh | Autophagy mod | Insulin prom up
Cc1cc(N2CCN(Cc3cn(C)nc3-c3cccc(Cl)c3)CC2)cc(C)n1 | · | – | – | –
CCCCCCOC(=O)C(C#N)c1nc2ccccc2nc1N1CCOCC1 (configuration not stated) | · | – | – | –
COc1cc(/C=C(/NC(C)=O)C(=O)O)cc(Cl)c1OCc1ccc(Br)cc1 | · | · | · | –
CCC(C)N=Cc1c(Nc2ccccc2)nc2c(C)cccn2c1=O (configuration not stated) | · | · | · | –
CCc1cccc(CC)c1NC(=S)NCC(c1cccnc1)N1CCOCC1 (configuration not stated) | – | – | – | –
COc1ccccc1NC(=O)/C=C\C(=O)O | 100.0 | – | – | –
O=C(N/N=C/C=C/c1ccc2c(c1)OCO2)c1ccc([N+](=O)[O-])cc1 | – | – | – | –
O=C1CC(=O)N(Cc2ccco2)C(=S)N1 | – | 21 | – | –
COc1ccccc1NC(=S)N(CCN1CCOCC1)Cc1ccccc1F | · | – | – | –
C=CCSc1nccc(-c2nn(-c3ccc(C)cc3)ccc2=O)n1 | – | – | + | –
CC(C)C1C(C#N)=C(N)Oc2n[nH]c(-c3ccc4ccccc4c3)c21 (configuration not stated) | – | – | + | ·
Cc1nc2c([nH]1)C1(CCN(Cc3ccccc3)CC1)C(C#N)=C(N)O2 | – | 17 | – | –
CCCCNc1c2c(nc3c(-c4ccccc4)c(C)nn13)CCC2 | – | – | – | ·
Cc1ccc(-n2c(SCc3ccc(C(=O)O)cc3)nnc2-c2ccncc2)cc1 | · | · | · | –
COCCN1CN(S(=O)(=O)c2ccccc2)c2nc3ccccc3nc21 | – | – | – | 3.1
CCSc1nnc(NC(=O)C(C)(C)C)s1 | 77.4 | – | – | –
Cn1c(Cc2ccccc2)nnc1SCc1ccc(C(=O)O)cc1 | 75.0 | – | – | –
O=c1c2ccccc2c(C=Nc2ccccc2O)c(O)n1-c1nccs1 | · | · | · | 4.35
Cc1cccc(Oc2cc([N+](=O)[O-])cc3c2C(=O)Nc2ccccc2O3)c1 | – | – | – | –
CCc1ccc2c(c1)C1(NN=C(c3cccc4ccccc34)S1)C(=O)N2 (configuration not stated) | – | – | + | ·
CC(C)(C)NC(=O)NC(=O)CN1CCN(c2ncc(C(F)(F)F)cc2Cl)CC1 | 67.9 | – | – | –
